Measurements as given in PubChem BioAssay AID651644 (National Center for Advancing Translational Sciences (NCATS), 2012).
In all, about 360,000 compounds went through this assay and about 750 (0.21%) were called active. A call without a number means that no potency is given here. About 2% were inconclusive and are not listed. Calls follow the shape of the dose curve; as a rule, active = well fitted falling curve with a large enough effect; inconclusive = small, poorly fitted or top-dose-only effect; inactive = no such curve, though single readings can be large or run the other way. This excerpt belongs to a sample that is enriched for actives.

Experiment: qHTS Assay for Inhibitors of the HIV-1 protein Vpr; also: nearly all actives have a fitted effect of over 50% in size
Details: S. pombe RE007 Vpr strain, BacTiter-Glo ATP luminescence, 24 h; series mostly up to 92.2 µM
Text: Human immunodeficiency virus type 1 (HIV-1), the causative agent of AIDS, contains a protein called viral protein R (Vpr) that plays an important role in the viral life cycle and the pathogenesis of HIV-1.
These Vpr specific activities include cytoplasmic-nuclear shuttling, induction of cell cycle G2 arrest and cell killing. The cytoplasmic-nuclear shuttling is believed to participate in nuclear transport of the proviral integration complex (PIC). The cell cycle G2 arrest induced by Vpr is thought to suppress human immune functions by preventing T cell clonal expansion and to provide an optimized cellular environment for maximal levels of viral replication. In addition, Vpr induces apoptosis, which may contribute to the depletion of CD4 T cells in HIV-infected patients. Since the Vpr-specific activities have been linked to such clinical manifestation of AIDS as activation of viral replication, suppression of host immune responses and depletion of CD4+ T-lymphocytes, identification of new molecular probes that can inhibit the Vpr activities could potentially provide a new approach to reduce Vpr-mediated detrimental effects in HIV-infected patients, and thus prolong patient's lives. Currently, there are no anti-Vpr drugs.
A fission yeast (Schizosaccharomyces pombe) model system for the Vpr studies has been developed which measures HIV-1 Vpr-induced cell death. This assay will be used for to screen the NIH Molecular Libraries Small Molecule Repository (MLSMR) identify small molecule HIV-1 Vpr inhibitors.
NIH Chemical Genomics Center [NCGC]
NIH Molecular Libraries Probe Centers Network [MLPCN]
Assay Submitter (PI): Richard Zhao, University of Maryland
The fission yeast RE007 strain was used, which carries a single integrated copy of HIV-1 vpr gene in the yeast chromosome. The starting culture was frozen stock 100ul of yeast RE007 in 150ml of *PMG+AL medium, Incubation in 30 degree plus 99% humidity for 18 hours. Next day dispensed 2.5ul of PMG+AL medium in each well to 1536 well white solid plate, then 23nL compound were delivered to each well using a pin tool. Check OD for overnight culture and add cell density at 0.01 for each well, incubation in 30 degree plus 99% humidity for 24 hours. After add 5 ul of *BacTiter/Glo detect reagent to each well at room temperature for 5 minutes then to red out results with Viewlux CCD camera.
Potency is read from the fitted curve at half-maximal effect.

SMILES | Potency | activity change, negative = less growth
Nc1nonc1-n1nnc(C(=O)N/N=C/c2ccc(Cl)cc2)c1-c1ccc2c(c1)OCO2 | inactive | –
CCc1ccc2oc(-c3ccc(N)cc3)nc2c1 | 11.2 µM (active) | –
CCOC(=O)N1CCN(S(=O)(=O)c2cc(Br)cc3c2N(C(=O)C2CC2)CC3)CC1 | inactive | –
CN(C)c1cccc(NC(=O)c2ccc(-c3ccc(F)c(F)c3)c3ccoc23)c1 | – | 5.61% [at 18.4 µM] (inactive)
COc1cccc(CN2CCNC(=O)C2CC(=O)N(C)CCc2ccccn2)c1 (centres undefined) | inactive | –
CCOC(=O)C(Cc1ccc(N)cc1)N1C(=O)c2ccccc2C1=O (centres undefined) | inactive | –
Cc1ccc(S(=O)(=O)NCCCn2ccnc2)cc1C(=O)NC(C)C | inactive | –
O=C(O)c1cscn1 | inactive | –
Cc1ccc(S(=O)(=O)N(CC(O)CN2C(=O)NC(C)(C)C2=O)c2cccc([N+](=O)[O-])c2)cc1 (centres undefined) | inactive | –
CCOC(=O)c1ccc(-n2c(C)nc3c(cnn3-c3ccccc3C)c2=O)cc1 | inactive | –
COc1cccc2c1CCC(NC(C)=O)C2=O (centres undefined) | inactive | –
Cc1cc(NC(=O)CSc2nccn2-c2ccc([N+](=O)[O-])cc2)no1 | inactive | –
CN(C)CCOC(=O)C(c1ccccc1)C1(O)CCCC1 (centres undefined) | inactive | –
NC(=O)COC(=O)c1sc2cc(F)ccc2c1Cl | 25.1 µM (active) | –
O=C(NC(c1ccc(-c2ccccc2)cc1)c1cnccn1)C1CCN(CCOc2ccc(Cl)cc2Cl)CC1 (centres undefined) | – | -8.16% [at 18.4 µM] (inactive)
CCOc1ccc(C(C(=O)NCCOC)N(CCOC)C(=O)CCC(=O)Nc2ccccn2)cc1 (centres undefined) | inactive | –
CC(C)CC1(C(=O)NCc2ccccn2)C=CCN1C(=O)c1ccccc1 (centres undefined) | inactive | –
O=C(NCC1CCCCC1)c1cc(S(=O)(=O)N2CCCCC2)ccc1N1CCOCC1 | inactive | –
O=C(O)c1ccc(NN=CC2=C(N3CCOCC3)/C(=C/c3ccccc3)CC2)cc1 | 35.5 µM (active) | –
CCSc1ccccc1C(=O)Nc1ccc2c(c1)OCO2 | 28.2 µM (active) | –
CN(C)S(=O)(=O)c1ccc2oc(SCC(=O)Nc3ccccc3F)nc2c1 | inactive | –
Cc1ccccc1-n1nc(C)c2c1N=C1C(Cl)=CC(Cl)=CN1C2c1ccc(C(=O)O)cc1 (centres undefined) | inactive | –
CCSC1(SCC)N=C(N)C2(C#N)C(c3ccccc3)NC(C)=CC12C#N (centres undefined) | 4.47 µM (active) | –
COc1ccc(N2C(=O)C(CC(=O)Nc3ccccc3)N(Cc3ccc(OC)c(OC)c3)C2=O)cc1 (centres undefined) | inactive | –
CCc1nc2c(OCCOc3ccccc3)cccn2c1N(C=O)Cc1ccc(OC)cc1 | inactive | –

SMILES | Potency | activity change, negative = less growth
CC(=O)NC(CC(=O)Nc1cccc(S(=O)(=O)N2CCCC2)c1)c1ccccc1 (centres undefined) | inactive | –
Clc1ccc(-c2nc3ccccn3c2CN2CCSCC2)cc1 | inactive | –
CC(=O)Nc1ccc(/C=N/Nc2ccc(C(=O)c3c(C)cc4ccccn34)cc2[N+](=O)[O-])cc1 | inactive | –
COc1ccc(C(=O)Nc2ccccc2C(=O)N/N=C/c2ccc(O)c(OC)c2)cc1 | 7.94 µM (active) | –
O=[N+]([O-])c1ccc(C=Nc2ccc(Cl)cc2Cl)s1 | 3.16 µM (active) | –
NNc1cccc(C=Cc2ccccc2)cc1=O | 28.2 µM (active) | –
COc1ccc(-c2cc(C3CCN(c4ncccc4[N+](=O)[O-])CC3)[nH]n2)cc1 | inactive | –
CC1(C)C(c2cccs2)=[N+]([O-])C2(CCCCC2=O)N1O (centres undefined) | inactive | –
Cc1cc(C)cc(NC(=O)c2cccc(NC(=O)C3C4CC5OC(=O)C3C5C4)c2)c1 (centres undefined) | inactive | –
Cc1ccc(Cl)c(NC(=O)CN(C)CC(=O)Nc2ccc(F)c(F)c2F)c1Cl | inactive | –
C[C@H](CO)N1C[C@H](C)[C@@H](CN(C)Cc2ccc3c(c2)OCO3)OCc2cnnn2CCCC1=O | inactive | –
CCC(Oc1ccccc1C)C(=O)Nc1ccc(S(=O)(=O)Nc2cc(C)on2)cc1 (centres undefined) | inactive | –
COC(=O)/C=C\C(=O)Nc1cccc([N+](=O)[O-])c1 | 7.94 µM (active) | –
CCc1nnc(NC(=O)CSCc2cc(=O)n3cc(C)sc3n2)s1 | inactive | –
Cc1ccc2c(Cl)c(C(=O)Nc3nn[nH]n3)sc2c1 | inactive | –
CCCNC(=O)c1ccccc1NC(=O)CSCc1ccc(OC)cc1 | inactive | –
O=C1C=CC(=O)N1c1ccc(N2CCCCC2)cc1 | 2.82 µM (active) | –
Cn1c(=O)cc(OCCCC(=O)N2CCN(c3ccccn3)CC2)c2ccccc21 | inactive | –
Cc1cccc(C(=O)N2CCCC(Nc3ccc(C(C)C)cc3)C2)n1 (centres undefined) | inactive | –
COC(=O)[C@@H]1C[C@@]2(O)[C@H](O)[C@H](O)[C@H](O)C[C@H]2N1Cc1ccc(C)s1 | inactive | –
CC1=C(C(=O)Nc2ccccc2)S(=O)(=O)CCO1 | inactive | –
Fc1ccccc1N=C1Nc2cccc3cccc1c23 | 25.1 µM (active) | –
C[C@H](NC(=O)c1ccccc1Cl)C(=O)OCC(=O)N1CCN(c2ccccc2)CC1 | inactive | –
C=CS(=O)c1sc(Cl)c(N2CCOCC2)c1[N+](=O)[O-] (centres undefined) | 12.6 µM (active) | –
CC1CCCN(CCCNC(=O)CN2C(=O)COc3ccc(S(=O)(=O)N4CCOCC4)cc32)C1 (centres undefined) | inactive | –

SMILES | Potency | activity change, negative = less growth
O=P(c1ccc2c(c1)OCCO2)(N1CCOCC1)N1CCOCC1 | inactive | –
CC(Oc1ccc(F)cc1)C(=O)Nc1cc(S(=O)(=O)N2CCOCC2)ccc1N1CCN(C)CC1 (centres undefined) | inactive | –
O=C(Nc1cccc2ccccc12)c1[nH]c(-c2ccccc2)c2c1C(=O)N(C1CC1)C2=O | inactive | –
COc1cccc(NCCC(=O)c2cccc([N+](=O)[O-])c2)c1 | inactive | –
Cc1ccc(C)c(OCCC(=O)OCC(=O)N2CCN(c3ccccc3)CC2)c1 | inactive | –
CSc1c(SCc2ccccc2)cnn(Cc2ccccc2)c1=O | inactive | –
O=C1NC(=O)N(c2ccccc2)C(=O)/C1=C/c1ccc([N+](=O)[O-])s1 | 28.2 µM (active) | –
CCOc1ccc(C(=O)CCC(=O)NC2=NCCS2)cc1 | inactive | –
O=C(Nc1cccc2ccccc12)NC1CC1 | inactive | –
NC(=O)Nc1ccccc1C(=O)NCCc1ccccc1 | inactive | –
COc1ccc(CN2C(=O)C(CC(=O)NCc3cccc4ccccc34)CC(C(=O)N3CCOCC3)=C2C)cc1 (centres undefined) | inactive | –
O=C(C(=O)N1CCN(c2ccccc2)CC1)c1ccc2c(c1)OCO2 | inactive | –
O=[N+]([O-])c1ncc(Br)cc1Nc1ccccc1 | inactive | –
COc1cc(/C=N/NC(=O)Nc2ccccc2)ccc1OCCOc1ccccc1C | inactive | –
O=C(CC1OC(=O)c2ccccc21)NC1CCCCC1 (centres undefined) | inactive | –
O=C(/C=C/c1ccc(Cl)cc1)Nc1ccc(Br)cn1 | inactive | –
COc1cc(/C=N/O)cc(Br)c1OCc1cccc(Cl)c1 | 10 µM (active) | –
O=C(NCc1nnnn1-c1ccc(Cl)cc1)c1ccc([N+](=O)[O-])o1 | inactive | –
CCOc1ccc2[nH]c3nc(SCC(=O)NC4CCCC4)nnc3c2c1 | inactive | –
CC1(C(=O)NS(=O)(=O)c2ccc3ccccc3c2)CCN1C(=O)C1(c2ccc(Cl)cc2)CCC1 (centres undefined) | inactive | –
CC(NC(=O)Nc1cccc([N+](=O)[O-])c1)c1ccc2c(c1)OCO2 (centres undefined) | inactive | –
CCOc1ccc(-c2ccc(SCC(=O)N3CCOCC3)nn2)cc1 | inactive | –
CC1CCN(C(NC(=O)c2ccco2)C(=O)c2ccccc2)CC1 (centres undefined) | inactive | –
Cc1ccc(S(=O)Cc2ccc(C(=O)N3CCN(C4CCCCC4)CC3)o2)cc1 (centres undefined) | inactive | –
COc1ccc(CCN(C)C(=O)C23CC4CC(CC(Cl)(C4)C2)C3)cc1OC | inactive | –

SMILES | Potency | activity change, negative = less growth
C=CCOc1ccc(/C=C/C(=O)OCC(=O)NC2CCCCCC2)cc1 | inactive | –
CCC1Nc2ncnc(N3CCN(c4ccccc4)CC3)c2N(Cc2ccc(Cl)cc2)C1=O (centres undefined) | inactive | –
CCCCn1c(N)c(N(CCC(C)C)C(=O)COC(=O)c2ccc(CC)cc2)c(=O)[nH]c1=O | inactive | –
CN(O)C(=S)c1ccccc1 | 12.6 µM (active) | –
Cc1ccc(S(=O)(=O)N(CC(=O)Nc2cccnc2)c2ccc(Br)cc2)cc1 | inactive | –
O=C(N/C(=C/c1ccc(Cl)cc1)C(=O)N1CCCCC1)c1ccco1 | inactive | –
CC(C)C(c1nnnn1C1CCCCC1)N1CCN(C(=O)c2ccco2)CC1 (centres undefined) | inactive | –
O=C(COC(=O)CCCNC(=O)c1ccc(Cl)cc1)Nc1cc(Cl)ccc1Cl | inactive | –
CC1CCc2c(sc3nc4n(c(=O)c23)CCS4)C1 (centres undefined) | 12.6 µM (active) | –
COc1ccc(C(O)C(O)(C(=O)OC(C)C)c2ccc(C)cc2)cc1 (centres undefined) | inactive | –
CCc1noc(C)c1C(=O)OCC(=O)c1ccc(NC(=O)CC(C)C)cc1 | inactive | –
COc1ccc(N=Nc2c(-c3ccc(OC)cc3)[nH]oc2=O)cc1 | inactive | –
COc1ccc(Br)cc1CNCCc1cccc(Cl)c1 | inactive | –
CCCCCCCCCCCCn1ccc(=N)cc1 | 11.2 µM (active) | –
O=S(=O)(c1ccc2c(c1)OCCO2)N1CCc2ccccc21 | inactive | –
CCN(CC)S(=O)(=O)c1ccc(Cl)c(C(=O)NCCN2CCOCC2)c1 | inactive | –
CC(NC(=O)COC(=O)c1ccc(Cl)cc1O)c1ccc(F)cc1 (centres undefined) | inactive | –
CCOC(=O)c1c(Cc2ccc(Cl)cc2)c[nH]c1C | inactive | –
COc1ccc(C2(C)NC(=O)N(CC(=O)c3ccc4c(c3)OCO4)C2=O)cc1 (centres undefined) | inactive | –
O=C(CNCc1cccs1)Nc1cc(S(=O)(=O)N2CCCC2)ccc1Cl | inactive | –
O=C(Cn1nnc2ccccc2c1=O)Nc1cc(C(F)(F)F)ccc1N1CCOCC1 | inactive | –
CC(C)OC(=O)c1ccc(NCc2cc(O)ccc2O)cc1Cl | 28.2 µM (active) | –
CC(NC(=O)COC(=O)C1CCN(S(=O)(=O)c2ccccc2C(F)(F)F)CC1)c1ccccc1 (centres undefined) | inactive | –
O=C(c1ccc(Cl)c(S(=O)(=O)N2CCCCCC2)c1)N1CCN(c2ccc(O)cc2)CC1 | inactive | –
